Bioassay records as filed in PubChem BioAssay.
Shown are actives, neighbours in structure and some others; about 9.2% of the full set was active somewhere.
ELG1 genotoxic – genotoxicity induction in ELG1-luciferase HEK293T cells | HEK293T ELG1-luciferase reporter, luminescence, 16 h | Potency, µM (top dose mostly 46 µM), for the others: at the highest dose activity change, positive = activation, actives largely listed as activators | 330,000 tested, 1.3% active | AID 504466; also: % of control where 0% means no effect; nearly all actives have a fitted effect of over 60% in size
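DMSO vehicle served as control against compound-treated ELG1-luciferase HEK293T cells; exposure lasted 16 hr at 37 °C and 5% CO2, followed by ONE-Glo luminescence detection after 30 min.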
NPC1 promoter act – activates the NPC1 promoter; Huh7 NPC1 promoter luciferase reporter, 24 h; Potency, µM (top dose mostly 9.22 µM), without a hit: at the highest dose activation, usual class: activators; 320,000 tested, 2.4% active; also: % of control where 0% means no effect; nearly all actives have a fitted effect of over 60% in size
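Stable NPC1-promoter luciferase Huh7 line; cpd (DMSO) 24 h, 37 °C, 5% CO2; Amplite luciferase reagent 10 min RT; luminescence readout. qHTS format.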
ELG1 DNA repair – ELG1-dependent DNA repair inhibition. HEK293T ELG1-luciferase reporter, luminescence, 16 h; DNA damage induced by 5-fluorouridine. Potency, µM (doses to about 46.1 µM), without a hit: top-dose activity change, negative = inhibition, most hits filed as inhibitors. 330,000 tested, 2.3% active. AID 504467; also: % is scaled to controls: 0 for no effect and ±100 for the full control effect; nearly all actives have a fitted effect of over 55% in size
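5-Fluorouridine DNA damage + compound/DMSO, 2,000 cells/well, 16 h, 37 °C/5% CO2. ONE-Glo, 30 min RT, luminescence. Readout = decrease in reporter signal.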
SMN2 splice enh – increases expression of the SMN2 splice variant; 210,000 tested, 2.8% active; Potency, µM (doses to about 46.1 µM), without a hit: top-dose activity change, positive = activation, actives largely listed as activators; HEK293 SMN2-luciferase splicing reporter, luminescence, 30-36 h; also: % of control where 0% means no effect; nearly all actives have a fitted effect of over 55% in size
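HEK293 cells carry an SMN2 minigene-luciferase reporter in which exon 7 inclusion puts luciferase in frame. Cells were seeded at 2000 cells/well, attached for 10-12 hours, then exposed to compounds for 30-36 hours at 37C before ONE-Glo luminescence.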
FLuc modulator – firefly luciferase modulation, counter-screen for miR-21 project; Potency, µM (titrated, usually from 57.5 µM), for inactives: at the highest dose activity change, negative = inhibition, most hits filed as inhibitors; AID 588342; 360,000 tested, 6.9% active; P08659; purified FLuc, Km substrates, luminescence inhibition;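 also: plate controls were vehicle for no effect and reference inhibitor for full effect; nearly all actives have a fitted effect of over 55% in size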
Target sequence (P08659 whole entry, looked up): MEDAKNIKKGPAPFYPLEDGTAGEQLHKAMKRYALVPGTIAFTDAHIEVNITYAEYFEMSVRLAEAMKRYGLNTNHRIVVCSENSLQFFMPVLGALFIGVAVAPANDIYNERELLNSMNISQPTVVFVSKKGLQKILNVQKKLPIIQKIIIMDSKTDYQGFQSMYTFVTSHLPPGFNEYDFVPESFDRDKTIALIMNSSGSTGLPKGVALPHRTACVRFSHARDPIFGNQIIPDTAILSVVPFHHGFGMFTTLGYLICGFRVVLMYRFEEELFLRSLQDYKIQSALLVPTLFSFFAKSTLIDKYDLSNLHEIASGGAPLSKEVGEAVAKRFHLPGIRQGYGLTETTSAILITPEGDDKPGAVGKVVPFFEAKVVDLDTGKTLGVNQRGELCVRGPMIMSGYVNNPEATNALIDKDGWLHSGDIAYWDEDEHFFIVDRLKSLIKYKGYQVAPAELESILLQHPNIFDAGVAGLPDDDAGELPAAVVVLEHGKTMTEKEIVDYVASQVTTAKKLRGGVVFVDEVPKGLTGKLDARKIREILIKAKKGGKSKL
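Purified P. pyralis luciferase, 10 nM final, with Km-level 10 uM D-luciferin and 10 uM ATP in 50 mM Tris acetate pH 7.5, 10 mM Mg acetate, 0.01% Tween-20, 0.05% BSA; 6-point qHTS titration about 60 µM downward; luminescence read.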
Rab9 promoter act – activates the Rab9 promoter | Huh7 Rab9 promoter-luciferase reporter, luminescence, 24 h | Potency, µM (top dose mostly 9.22 µM), for the others: top-dose activation, negative = inhibition, most hits filed as activators | 320,000 tested, 2.8% active; also: % of control where 0% means no effect; nearly all actives have a fitted effect of over 60% in size
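Rab9 promoter-driven luciferase in stably transfected Huh7 cells; 1500 cells/well rested 2 h, exposed to compound in DMSO for 24 h at 37 °C, 5% CO2. Luminescence read 10 min after adding luciferase reagent at ambient temperature.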
Starred values were filed as active, the others as inactive; ? = inconclusive; . = not tested or not shown; [ ] = dose if it differs, or a comment. Calls follow the shape of the dose curve; as a rule, active = well fitted curve in the direction sought with a large enough effect; inconclusive = small, poorly fitted or top-dose-only effect, or another doubt; inactive = no such curve, though single readings can be large; an effect the other way counts as inactive or inconclusive. Potency is read from the fitted curve at half-maximal effect.

SMILES	ELG1 genotoxic	NPC1 promoter act	ELG1 DNA repair	SMN2 splice enh	FLuc modulator	Rab9 promoter act
COc1ccc(CCN(C)CCC(=O)Nc2cc(C)ccc2C)cc1OC	-1%	1%	?	-7%	13µM*	-2%
COC(=O)c1cc(C(=O)c2cc(F)ccc2O)cn2c(=O)c3c(C)c(C)sc3nc12	-5%	-2%	?	.	?	-1%
COc1ccc(-c2cc3c(=O)n(CC(=O)NCCCN4CCC(Cc5ccccc5)CC4)ncn3n2)cc1	?	?	?	.	4.8µM*	?
Cc1cc(O)cc2c(=O)c3ccccc3sc12	-3%	0%	?	5%	?	-1%
CSc1cccc(NC(=O)NNC(=O)C2CCN(S(=O)(=O)N(C)C)CC2)c1	-1%	1%	-1%	.	0%	-3%
COc1ccc(NC(=O)c2c(C)oc3ccc(O)c(CN4CCCCCC4)c23)cc1	.	.	.	25%	-2%	.
CNc1ccccc1C(C)(C)c1cc(-c2cccc(OC)c2)no1	-1%	-12%	1.5µM*	-57%	-3%	-11%
Cc1ccc2cc(/C=C/C(=O)c3ccco3)c(Cl)nc2c1	?	?	?	.	?	2.5µM*
CC(C)(C)c1ccc(C(=O)Nc2cccc3ncccc23)cc1	-4%	-2%	-17%	.	13µM*	5%
c1ccc2c(c1)[nH]c1ccccc12	.	.	.	-3%	.	.
CC1CCc2c(sc3nc(CSc4ncn[nH]4)[nH]c(=O)c23)C1 (centres undefined)	10%	12%	?	.	15µM*	18%
Cc1cc(C)cc(NC(=O)C2CCCN2S(=O)(=O)c2ccc3c(c2)n(C)c(=O)c(=O)n3C)c1 (centres undefined)	-5%	-1%	14%	.	0%	0%
COCCCNC(=S)Nc1ccc(N2CCCCC2)cc1	4%	11%	10%	16%	-6%	13%
Cc1ccc(C(=O)O/N=C(\N)c2cccnc2)cc1[N+](=O)[O-]	?	10%	?	?	12µM*	2%
O=C(CCSc1nc(-c2ccc3c(c2)OCO3)cc(C(F)(F)F)n1)NCc1ccccc1	7%	0%	?	-17%	7%	-1%
Cc1ccc(C)c2[nH]c(=O)c(CN(CCN3CCOCC3)Cc3nnnn3CC3CCCO3)cc12 (centres undefined)	-6%	-5%	16µM*	-1%	0%	9%
Cc1ccc2c(c1)c1c(c(=O)n(Cc3ccccc3)c(=O)n1Cc1ccccc1F)n2C	.	.	.	.	-6%	.
COc1ccc(CN(Cc2ccco2)C(=O)c2ccccc2F)cc1	.	.	.	-1%	-2%	.
O=S(=O)(Nc1cccc(-c2ccc(N3CCOCC3)nn2)c1)c1cc(C(F)(F)F)ccc1Cl	.	.	.	.	5.4µM*	.
COc1cccc(CN(C)S(=O)(=O)c2c(C)noc2C)c1OC	-2%	-2%	9%	.	5%	-1%
Cc1nc2ccc(NC(=O)c3ccc4ccccc4n3)cc2s1	?	2.8µM*	?	35µM*	6µM*	3.5µM*
COc1cc(NC(=O)c2cccs2)cc(OC)c1	10%	24%	?	15%	?	?
COc1ccc(OC)c(/C=C2\Oc3cc(OCC(=O)N4CCC[C@H]4C(=O)O)ccc3C2=O)c1	1%	0%	22%	.	?	5%
Cc1ccccc1/C=C\c1nc2ccccc2c(=O)[nH]1	18µM*	?	?	10µM*	1.9µM*	0.56µM*
CC(C)c1ccc(NC(=O)CSc2ncccc2C(=O)Oc2cccc([N+](=O)[O-])c2)cc1	16µM*	4µM*	?	10µM*	?	4.5µM*
SMILES	ELG1 genotoxic	NPC1 promoter act	ELG1 DNA repair	SMN2 splice enh	FLuc modulator	Rab9 promoter act
COc1ccc(-n2ncc3c(N4CCN(c5cccc(C)c5C)CC4)ncnc32)cc1	1%	-10%	13%	.	0%	-1%
Cc1ccc(COc2ccc3c(c2)OCO3)cc1	?	2.2µM*	?	.	1.2µM*	4µM*
c1nc(NCc2ccc3c(c2)OCO3)c2cc(-c3ccoc3)ccc2n1	-7%	26%	1.6µM*	.	?	-1%
CC(C)(C)C(=O)Nc1nnc(SCc2ccc(F)cc2)s1	?	17%	?	-18%	?	18%
O=C(NC(Cc1ccccc1)c1nc2ccccc2[nH]1)c1cccc([N+](=O)[O-])c1 (centres undefined)	-3%	10%	2%	.	-18%	-3%
Cc1cccc(Cc2nnc(CCC(=O)N(CC3CC3)CC3CCCO3)o2)c1 (centres undefined)	?	?	?	.	21µM*	?
CCC(=O)Nc1cccc(C2=NN(c3ccccc3)C(c3ccc(OC)cc3)C2)c1 (centres undefined)	-3%	2%	?	.	-13%	-6%
O=C(O)CSc1cc(C(=O)c2ccccc2O)cn2c(=O)c3c(-c4ccccc4)csc3nc12	0%	-4%	-15%	-2%	15µM*	1%
COc1ccc(-c2csc(NC(=O)c3ccc(S(=O)(=O)N4CCc5ccccc5C4)cc3)n2)cc1	-2%	-13%	?	-49%	0%	-20%
COc1ccc(CNc2cc(NCCCO)c([N+](=O)[O-])c3nonc23)cc1	-10%	-2%	21µM*	-62%	3%	-7%
CC1CCCN(CCCNS(=O)(=O)c2ccc3c(c2)CCN3C(=O)C2CC2)C1 (centres undefined)	0%	2%	23%	.	3%	-2%
O=C(Oc1ccccc1)c1cc2ccccc2oc1=O	2%	1%	8%	0%	15µM*	-5%
O=C(NC(=S)Nc1ccccc1N1CCCC1)c1ccc(-c2cccc([N+](=O)[O-])c2)o1	-5%	-11%	15µM*	-21%	-3%	15%
O=c1c2ccccc2nc2sc(Nc3ccc(F)cc3)nn12	10µM*	2µM*	?	.	?	?
Cc1ccc(NC(=O)c2cc3c(s2)CCCC3)cc1	?	3.2µM*	?	13µM*	5.4µM*	1.4µM*
CCOC(=O)CSC1=NC(=O)/C(=C\c2ccc(Cl)cc2)S1	?	-20%	22%	.	11µM*	-8%
CCOc1ccccc1Nc1nnc(SCC(=O)Nc2ccc3[nH]c(=O)[nH]c3c2)s1	1%	-1%	?	6%	-6%	-5%
Cc1ccc(NC(=O)CNc2cccc(Br)c2)cc1S(=O)(=O)N1CCOCC1	-6%	.	23µM*	.	.	.
Nc1c(C(=O)c2ccccc2)sc2snc(SCC(=O)c3ccccc3)c12	2%	16%	13%	3%	7.6µM*	29%
C/C(=N\N1CCN(C2c3ccccc3-c3ccccc32)CC1)c1cccnc1	-3%	1%	-20%	-7%	3%	-3%
CCn1c(C)csc1=NC(=O)c1ccccc1	7%	17%	?	-10%	19µM*	?
CC(C)(C)OC(=O)N[C@H](C(=O)OC(C)(C)C)c1ccccc1	-1%	-5%	18%	.	-2%	-5%
